Source: PubChem
Hits are enriched below; roughly 1.1% of the tested compounds scored in any of these assays.
HTR5A inv ctr: HTR5A inverse agonism, opioid heterodimer counter-screen | actives 0.083% (n = 340,000) | inhibition, % at 9.3 µM | P47898 | HTR5A cell line, luminescence; in the data active = inhibition mostly above about 23%, no sharp cut-off; inactive = mostly below about 18%;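 note: 0% = cells with DMSO and 100% = no-cell wells with DMSO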
Target sequence (P47898 whole entry, looked up): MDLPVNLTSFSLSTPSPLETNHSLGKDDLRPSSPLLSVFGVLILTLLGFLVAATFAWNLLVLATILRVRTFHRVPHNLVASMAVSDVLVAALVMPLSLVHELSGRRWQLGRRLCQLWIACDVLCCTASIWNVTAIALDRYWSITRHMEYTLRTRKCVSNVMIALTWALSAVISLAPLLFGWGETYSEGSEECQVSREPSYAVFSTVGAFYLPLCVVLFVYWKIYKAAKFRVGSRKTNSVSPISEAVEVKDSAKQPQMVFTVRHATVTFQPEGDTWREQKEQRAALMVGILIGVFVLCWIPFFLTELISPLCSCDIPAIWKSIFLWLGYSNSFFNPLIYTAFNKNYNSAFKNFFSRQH
OPRM1-OPRD1 ag: OPRM1-OPRD1 heterodimerization agonism; actives 0.3% (n = 340,000); AID 504326; cells, luminescence; P35372+P41143; activation, % at 9.3 µM; in the data active = activation above about 18%;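 note: 0% = vehicle-treated cells and 100% = reference agonist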
HTR5A ag: counter-screen for OPRM1-OPRD1 agonists: human HTR5A agonism | P47898 | activation, % at 9.3 µM | HTR5A agonist assay, luminescence, cell-based | actives 0.61% (n = 340,000); in the data active = activation mostly above about 9.5%, no sharp cut-off; inactive = mostly below about 7.6%;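 note: 0% = cells with vehicle only and 100% = reference agonist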
MOR-DOR inv ag: inverse agonists of human mu-delta opioid receptor heterodimerization; cell-based MOR-DOR heterodimer luminescence, inverse agonism; inhibition, % at 9.3 µM; actives 0.21% (n = 340,000); AID 504357; in the data active = inhibition above about 22%, passing the limit was not always enough;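 note: 0% = cells with DMSO and 100% = wells without cells with DMSO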
MOR-DOR inv conf: OPRM1-OPRD1 heterodimer inverse agonism, confirmation; shares compounds with MOR-DOR inv ag; cells expressing OPRM1/OPRD1 heterodimer, luminescence; inhibition, % at 9.3 µM; actives 20% (n = 580); in the data active = inhibition above about 32%;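 note: 0% = cells with DMSO and 100% = wells lacking cells with DMSO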
HTR5A inv ctr2: HTR5A inverse agonism, opioid heterodimer counter-screen | shares compounds with MOR-DOR inv ag | HTR5A-expressing cells, luminescence | inhibition, % at 9.3 µM | 580 tested, under 10 active; call rule not given here;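 note: 0% = cells with DMSO and 100% = no-cell wells with DMSO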
Numbers without * were called inactive; i = inactive; / = no result shown.

SMILES	HTR5A inv ctr	OPRM1-OPRD1 ag	HTR5A ag	MOR-DOR inv ag	MOR-DOR inv conf	HTR5A inv ctr2
Cc1ccc(C(=O)OCc2nnc(-c3ccccc3)o2)cc1S(=O)(=O)N1CCOCC1	-13.4	-1.6	-2.1	10.5	/	/
NC1(C(=O)O)CSSC1	10.8	-2.3	-2.8	10.1	/	/
O=C1C(=O)N(CC(=O)N2CCCC2)c2ccccc21	4.7	-5.4	2.2	28.2	/	/
CCc1ccc(S(=O)(=O)/N=C2\C=C(Nc3ccc(C(=O)O)cc3)C(=O)c3ccccc32)cc1	-1.4	7.3	0.5	-39.0	/	/
CCOC(=O)CN1C(=O)C(=O)c2cccc(C)c21	24.5	-14.6	-8.7	75.4*	i	-107.6
CC(NC(=O)C12CC3CC(CC(C3)C1)C2)c1ccc(F)cc1 (configuration not stated)	-4.8	1.0	1.8	-7.4	/	/
O=C(/C=C/c1ccccc1[N+](=O)[O-])N1CCc2ccccc2C1	4.6	-1.0	4.7	5.5	/	/
CC(C)N(C)S(=O)(=O)c1ccc(NC(=O)C2=COCCO2)cc1	7.4	-1.1	-3.0	4.4	/	/
O=C(COC(=O)c1cccnc1)c1ccc(Cl)c(Cl)c1	7.3	-9.6	-5.8	56.9*	-149.7	-11.3
CN(C1=C(NC(=O)c2ccc(Cl)cc2)C(=O)c2ccccc2C1=O)c1ccccc1	19.4	-6.2	-2.2	38.9*	-19.0	-9.0
NC(=O)c1ccccc1NCC(=O)c1ccc(Cl)cc1	4.4	-8.3	-1.1	46.2*	i	-6.8
CC(=O)/C=C1/C(=O)Nc2ccccc21	4.8	-14.1	-2.0	73.5*	71.5*	1.8
CCN1C[C@@H]2[C@@H]3C(=O)N(C)C(=O)[C@@H]3[C@](CC)(C1=O)N2C(=O)c1ccc(C)cc1	-2.4	-1.1	7.7	6.0	/	/
O=C(NC1CCN(c2ncccn2)CC1)c1c(F)cccc1F	-16.0	-0.9	4.4	4.9	/	/
O=C1Nc2ccccc2C1=O	-4.0	-9.9	-2.3	54.5*	33.0*	11.4
CCCc1ccc(C(=O)NNc2cccc(C)c2)cc1	0.1	-8.8	-7.1	43.9*	25.4	13.6
CC(C)[C@H](CN1CCC[C@H]1CN1C(N)=NC[C@H]1C(C)C)N1C[C@@H](Cc2ccccc2)N(CCCC2CCCC2)C1=N	1.4	-1.6	-0.4	7.7	/	/
CSc1ccc(/C=C/C(=O)OCC(=O)N2CCN(S(=O)(=O)c3ccc(C)cc3C)CC2)cc1	1.6	4.2	1.1	-16.6	/	/
Cc1ccc(C(=O)COC(=O)CNS(=O)(=O)c2ccccc2)cc1[N+](=O)[O-]	18.2	-14.2	-8.8	59.1*	13.3	-3.6
COCCN(C(=O)c1cc(-c2ccccc2Cl)nc2ccccc12)c1c(N)n(CC(C)C)c(=O)[nH]c1=O	5.4	-4.0	-0.6	16.0	/	/
NN=C1C(=O)c2cccc3cccc1c23	15.1	-11.4	-3.9	57.2*	-98.4	-0.7
O=C(NNc1ccc(O)cc1)c1ccc(Br)cc1	24.0	-9.6	0.9	65.6*	61.8*	20.2
CNc1sc(C(=O)c2ccccc2F)c(N)c1-c1nc2ccccc2s1	22.7	-9.3	-5.8	48.4*	-54.1	-22.9
COc1cc(/C=N/Nc2ccc(F)cc2F)cc(OC)c1O	13.0	-6.2	-3.5	32.2*	-12.5	1.5
O=C1c2ccccc2-c2nnc(-c3ccc(F)cc3)cc21	3.7	-15.8	-1.4	80.9*	20.7	2.2
SMILES	HTR5A inv ctr	OPRM1-OPRD1 ag	HTR5A ag	MOR-DOR inv ag	MOR-DOR inv conf	HTR5A inv ctr2
CCC(C(=O)NCCc1ccc(S(N)(=O)=O)cc1)c1ccccc1 (configuration not stated)	-9.8	-2.5	1.6	12.6	/	/
CCOCCCNC(=O)c1cc2c(s1)-c1ccccc1SC2	-8.3	-1.5	2.1	8.8	/	/
O=C(O)c1ccccc1C(=O)NNc1ccc(Cl)cc1	-10.0	-6.7	0.1	39.1*	8.7	-9.6
COc1ccc(N=Cc2[nH]c3ccccc3c2O)cc1	22.1	-4.2	1.1	29.9*	-69.6	4.4
Cn1c(=O)[nH]c(=O)c2c1nc(Br)n2C/C=N/Nc1ccccc1	-5.7	-7.2	2.1	35.3*	i	-26.1
O=C(Cc1ccc(F)cc1)OCC(=O)c1cc2ccccc2o1	10.3	-8.3	-5.7	47.5*	-115.8	-12.2
CSCC[C@H](N)C(=O)N1CCC(C(=O)N[C@@H](C)C(=O)NCc2ccc(F)cc2)CC1	-1.0	-1.4	2.5	7.0	/	/
CCOC(=O)C1(CCCc2ccccc2)CCN(Cc2nccn2CC)CC1	1.2	2.3	8.9	-16.6	/	/
CC(Oc1ccc2c3c(c(=O)oc2c1)CCC3)C(=O)NCc1cccnc1 (configuration not stated)	-2.0	-2.2	3.8	11.0	/	/
